Screening data from PubChem.
Tau ThT inhib: blocks human tau fibril formation measured by thioflavin T; Potency, µM (doses to about 57.4 µM), hits mostly inhibitors; recombinant tau K18 P301L, heparin-induced fibrillization, ThT fluorescence; P10636; 270,000 compounds, 2.1% hits; active means well fitted curve in the direction sought with a large enough effect; inconclusive means small, poorly fitted or top-dose-only effect, or another doubt; inactive means no such curve, though single readings can be large; an effect the other way counts as inactive or inconclusive; further: nearly all actives have a fitted effect of over 55% in size
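In this qHTS, human K18 P301L tau is incubated with compound and heparin for 6 hr at 37 C, and Thioflavin T fluorescence then reports fibril load.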
ALDH1A1 inh: inhibitors of human aldehyde dehydrogenase 1A1 | P00352 | Purified ALDH1A1, NADH fluorescence, propionaldehyde substrate | Potency, µM (highest dose often 75.3 µM), actives largely listed as inhibitors | 220,000 compounds, 7.3% hits | AID 1030
Target sequence (P00352 whole entry, looked up): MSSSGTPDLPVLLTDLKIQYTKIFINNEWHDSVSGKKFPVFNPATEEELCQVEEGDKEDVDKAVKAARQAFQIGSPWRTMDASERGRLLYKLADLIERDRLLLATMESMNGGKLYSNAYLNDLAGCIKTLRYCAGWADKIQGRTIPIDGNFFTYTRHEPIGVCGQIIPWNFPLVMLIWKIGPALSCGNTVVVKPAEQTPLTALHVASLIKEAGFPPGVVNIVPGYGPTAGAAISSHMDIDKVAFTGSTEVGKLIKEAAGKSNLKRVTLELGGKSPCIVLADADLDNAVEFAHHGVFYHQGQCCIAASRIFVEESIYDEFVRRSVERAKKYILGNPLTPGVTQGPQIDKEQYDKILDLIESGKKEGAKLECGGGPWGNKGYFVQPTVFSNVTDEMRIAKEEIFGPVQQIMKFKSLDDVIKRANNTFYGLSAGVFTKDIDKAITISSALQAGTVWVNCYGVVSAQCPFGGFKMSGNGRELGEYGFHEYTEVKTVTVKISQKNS
KDM4E inh: JMJD2E (human) inhibition | JMJD2E catalytic domain, FDH-coupled NADH fluorescence (FDH is formaldehyde dehydrogenase) | 230,000 compounds, 1.6% hits | Potency, µM (series often up to 57.1 µM), hits mostly inhibitors; further: nearly all actives have a fitted effect of over 50% in size
Tau fluor cs: counter-screen for tau fibril formation inhibitors | tau K18 P301L Alexa594 fluorescence, heparin fibrillization | Potency, µM (doses to about 57.7 µM) | 280,000 compounds, 0.93% hits; active means well fitted curve in the direction sought with a large enough effect; inconclusive means small, poorly fitted or top-dose-only effect, or another doubt; inactive means no such curve, though single readings can be large; an effect the other way counts as inactive or inconclusive; further: nearly all actives have a fitted effect of over 55% in size
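Human tau K18 P301L (15 uM unlabeled, 0.24 uM Alexa 594-labeled) in 100 mM sodium acetate pH 7 with 20 uM heparin, 6 hr at 37 C. ThT 30 uM added, 1 hr ambient; Alexa 594 FP and total fluorescence read at 555/632 nm.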
HPGD inh: blocks human HPGD enzyme activity. AID 894. Potency, µM, actives largely listed as inhibitors. P15428. 150,000 compounds, 4.3% hits. purified HPGD, NADH fluorescence kinetic, PGE2 substrate
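NADH formation kinetics: reaction with 30 uM PGE2 and 1 mM NAD+ (final), 20 nM enzyme, Tris-HCl pH 8 with Tween 20, after 15 min compound preincubation at room temperature. Fluorescence change, last versus first of five reads.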
Tau FP inhib: tau fibrillization inhibition (FP); P10636; K18 P301L tau heparin fibrillization, Alexa594 FP, 6 h; Potency, µM (series often up to 57.7 µM), actives largely listed as inhibitors; 280,000 compounds, 0.39% hits; AID 1468; active means well fitted curve in the direction sought with a large enough effect; inconclusive means small, poorly fitted or top-dose-only effect, or another doubt; inactive means no such curve, though single readings can be large; an effect the other way counts as inactive or inconclusive; further: nearly all actives have a fitted effect of over 55% in size
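FP of Alexa 594-tau after heparin (20 uM) induction. Substrate: human K18 P301L, 15 uM unlabeled, 0.24 uM labeled. Buffer 100 mM sodium acetate pH 7. 6 hr, 37 C.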
Of the large screens only hits and unclear results are named; the others gave an inactive call; [ ] = dose if it differs, or a comment. Rows were chosen to be rich in hits. Some 9.9% of all compounds tested hit in one or more screens of this group. Unless noted, the call rests on the fitted dose curve; in most records, active means well fitted inhibition curve with a large enough effect (not every such curve was filed as active); inconclusive means small, poorly fitted or top-dose-only effect, or another doubt; inactive means no such curve, though single readings can be large or run the other way.

O=C(CN1CC(=O)Nc2ccccc21)NCCc1ccc(Cl)cc1Cl	Tau ThT inhib inconclusive, ALDH1A1 inh inconclusive, KDM4E inh inconclusive (no result: HPGD inh)
COC(=O)CCCC1=CC2=CC(=O)C(C)(OC(=O)c3cccs3)C(=O)C2=CN1C(CO)CO (stereo not given)	none
Cc1ccc(/C=C/C(=O)NCC2COc3ccccc3O2)o1 (stereo not given)	Tau ThT inhib inconclusive, ALDH1A1 inh 6.31µM (no result: HPGD inh)
C=CCNc1cnn(-c2ccc(C)cc2)c(=O)c1Sc1ccc(C)cc1	ALDH1A1 inh 10µM, KDM4E inh inconclusive (no result: HPGD inh)
CCOc1ccc(CCNC(=O)c2ccc3c(c2)N(Cc2ccc(F)cc2)CCS3)cc1	Tau fluor cs inconclusive (no result: ALDH1A1 inh, KDM4E inh, HPGD inh)
CN(c1ccccc1)S(=O)(=O)c1cccc(NC(=O)c2cc(=O)c3ccccc3o2)c1	ALDH1A1 inh inconclusive, Tau fluor cs 12.6µM[quencher] (no result: HPGD inh)
COc1ccccc1N(C)S(=O)(=O)c1ccc(C(=O)OCC(=O)N(C)c2ccccc2)cc1	ALDH1A1 inh 32µM (no result: HPGD inh)
Cc1c2cc(O)c(=O)cc-2oc2cc(O)c(O)cc12	Tau ThT inhib 3.2µM, ALDH1A1 inh inconclusive, KDM4E inh inconclusive, Tau fluor cs 10µM[quencher], HPGD inh inconclusive, Tau FP inhib 10µM
COc1ccc(-c2nc3c(c4c2C[C@H](c2ccccc2)OC4)CN(C(=O)NCc2ccco2)CC3)c(C)c1	ALDH1A1 inh 1.78µM
COC(=O)NC(c1cccc(C)c1)[C@]1(C(C)=O)CCOC1=O (stereo not given in full)	ALDH1A1 inh inconclusive (no result: KDM4E inh, HPGD inh)
O=C(COc1ccccc1)Nc1nnc2n1CCS2	none (no result: ALDH1A1 inh, KDM4E inh, HPGD inh)
Cc1cc(C)c(Nc2nn3c(=O)c4cc5c(cc4nc3s2)OCO5)c(C)c1	Tau ThT inhib 28.2µM, Tau FP inhib inconclusive (no result: ALDH1A1 inh, KDM4E inh, HPGD inh)
Cc1cc(C)nc(N(C#N)CN2C(=O)c3ccccc3C2=O)n1	ALDH1A1 inh 25.1µM, HPGD inh inconclusive
COCCn1cnc2c1c(=O)n(CC(=O)OCC(=O)NCC(F)(F)F)c(=O)n2Cc1ccccc1	none (no result: HPGD inh)
Cn1cc(C(=O)O)c(=O)c2cc(S(=O)(=O)N3CCOCC3)ccc21	none (no result: ALDH1A1 inh, KDM4E inh, HPGD inh)
CCc1cccc(CC)c1NC(=O)CO/N=C(\C)c1cccs1	HPGD inh 0.63µM
CCC(=O)NC(=S)Nc1ccc(NC(=O)COc2ccc(Cl)cc2Cl)cc1	none
COc1ccc(/C=C2\N=C(SC)SC2=O)cc1OC	Tau ThT inhib inconclusive
COc1ccc(NC(=O)CCCN2C(=O)C3C4C=CC(C4)C3C2=O)c(OC)c1 (stereo not given)	ALDH1A1 inh 13µM
O=S(=O)(/C=C/c1ccccc1)Oc1ccccc1	none
COc1ccc(OC)c(S(=O)(=O)NC(N)=NCCc2ccccc2OC)c1	none (no result: HPGD inh)
COc1ccc2cc3[n+](cc2c1OC)CCc1cc2c(cc1-3)OCO2	Tau ThT inhib 18µM
NS(=O)(=O)c1ccc(N/N=C/c2ccc[nH]2)c([N+](=O)[O-])c1	Tau ThT inhib 7.9µM, Tau fluor cs inconclusive (no result: ALDH1A1 inh, HPGD inh)
CC(=O)N1CCC2(CC1)OC(=O)C(C)=C2C(=O)Nc1cccc(Cl)c1C	none (no result: ALDH1A1 inh, KDM4E inh, HPGD inh)
Cc1cc(S(=O)(=O)Nc2cc3c(cc2N2CCOCC2)n(C)c(=O)c(=O)n3C)ccc1F	none (no result: ALDH1A1 inh, KDM4E inh, HPGD inh)
CN(C)S(=O)(=O)c1ccc(NC(=S)NC(=O)c2ccc(Br)o2)cc1	ALDH1A1 inh 13µM (no result: HPGD inh)
O=C(O)C1CC(=O)N(c2ccc(OCc3c(F)cccc3Cl)cc2)C1 (stereo not given)	HPGD inh 1.6µM
Cc1ccc(/C=N/NC(=O)NC2CCCCC2)o1	ALDH1A1 inh 3.55µM (no result: HPGD inh)
CCN=C1SC(C(=O)Nc2cccc(Br)c2)CC(=O)N1CC (stereo not given)	none
CN(CC(=O)N1CCCC1)S(=O)(=O)c1ccc2ccccc2c1	ALDH1A1 inh inconclusive (no result: HPGD inh)
Cc1cc(C)c(NC(=O)Cn2ccn(-c3cccc(Cl)c3)c(=O)c2=O)c(C)c1	none (no result: ALDH1A1 inh, KDM4E inh, HPGD inh)
c1ccc(Cc2nnc3sc(-c4cccnc4)nn23)cc1	ALDH1A1 inh 11µM, HPGD inh 14µM
CN(C)c1ccc(C(CNC(=O)c2ccccc2Br)c2c[nH]c3ccccc23)cc1 (stereo not given)	Tau ThT inhib inconclusive, ALDH1A1 inh 7.9µM, Tau fluor cs inconclusive, Tau FP inhib inconclusive
